Assay [1] is described as follows: NCI Yeast Anticancer Drug Screen. Data for the rad50 strain (AID 155).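 Further: 0% = growth of vehicle-only cultures of the same strain.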 The note with it: S. cerevisiae rad50 strain growth inhibition; at 50.0 µM; stronger effect = higher value. The essentials:
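Inhibition values express reduced yeast growth in compound-treated cultures relative to vehicle-treated controls.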

Assay [2] in a line: NCI Yeast Anticancer Drug Screen. Data for the mec2-1 strain (AID 157). The note with it: S. cerevisiae mec2-1 strain, at 50.0 µM, stronger effect = higher value. The essentials:
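Vehicle-treated cultures served as reference for growth inhibition of compound-exposed mec2-1 yeast.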

The nature of assay [3]: NCI Yeast Anticancer Drug Screen. Data for the sgs1 mgt1 strain (AID 161).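 Further: 0% = growth of cultures given vehicle only.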 The note with it: S. cerevisiae sgs1 mgt1 strain, at 50.0 µM, stronger effect = higher value. The essentials:
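Test agents were incubated with a DNA-repair-mutant yeast strain. Growth was then read and compared against vehicle-treated controls.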

A short description of assay [4]: NCI Yeast Anticancer Drug Screen. Data for the cln2 rad14 strain (AID 165).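 Further: 0% = growth equal to vehicle treated cultures.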 The note with it: S. cerevisiae cln2 rad14 strain, at 50.0 µM, stronger effect = higher value. The essentials:
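Each compound was tested on cln2 rad14 yeast. Inhibition of growth was calculated against vehicle-exposed controls.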

Assay [5] is described as follows: NCI Yeast Anticancer Drug Screen. Data for the bub3 strain (AID 167). Conditions: S. cerevisiae bub3 mutant strain, at 50.0 µM, stronger effect = higher value. The essentials: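 Steps: expose the mutant yeast strain to compound; grow alongside vehicle-treated cultures; measure growth; express inhibition against the vehicle cultures.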
Assay [6] in a line: NCI Yeast Anticancer Drug Screen. Data for the mlh1 rad18 strain (AID 175). The note with it: S. cerevisiae mlh1 rad18 strain growth inhibition; at 50.0 µM; stronger effect = higher value. The gist of the method:
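Vehicle-treated cultures served as the reference for growth inhibition in a yeast strain carrying DNA damage repair alterations exposed to each compound.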

Each structure is given as a SMILES string. The panel holds about 79,000 compounds, 15% with a hit somewhere; the sample as a whole holds those more often. Values without a mark were called inactive. Calls of active or inactive are those of the source. No stated cut-off is given here; in the data, active means growth inhibition above about 70%; inactive means the rest.

Among the data in PubChem BioAssay (NCI) are growth inhibition values, retold here.

On to `C[Si](C)(OCCS(=O)(=O)O)C1S(=O)(=O)OCCOS1(=O)=O`, for which the growth inhibition in assay [1] was -18.7%; in assay [2], -21.4%; in assay [3], -12.9%; in assay [4] it was 8.6%; in assay [5], -16.8%; in assay [6] it was -18.4%.
As to `O=C1NC(CN2CCCC(O)C2)C(=O)NC1CN1CCCC(O)C1` (stereo not given), the growth inhibition is 2% in assay [1]; 9.35% in assay [2]; 13.3% in assay [3]; -22.8% in assay [4]; -4.45% in assay [5]; 7.6% in assay [6].
On to `Cc1c2ccccc2c(CN2CC(O)CC2C(=O)O)c2ccccc12` (stereo not given), for which the growth inhibition was 70.6% (active) in assay [1]; 33.2% in assay [2]; 63% in assay [3]; 78.5% (active) in assay [4]; 51.8% in assay [5]; 93.8% (active) in assay [6].
Consider `CC(O)CN1CCN(CCN(CC(C)O)CC(C)O)CC1` (stereo not given), for which the growth inhibition is -16.1% in assay [1]; -24.2% in assay [2]; -3.7% in assay [3]; -2% in assay [4]; -9.4% in assay [5]; -19.6% in assay [6].
On to `CCOC(=O)C(CCC(C)=O)C(=O)OCC`, for which the growth inhibition is -1.25% in assay [1]; 12.8% in assay [2]; -6.15% in assay [3]; 24.6% in assay [4]; 5.65% in assay [5]; -19.1% in assay [6].
Regarding `COc1ccc2c(c1)CCC1=C2CCC2=CC(=O)CC[C@@]21C`, the growth inhibition in assay [1] was 5.4%; in assay [2] it was 16.6%; in assay [3] it was 4.4%; in assay [4], 2.5%; in assay [5], 38%; in assay [6], -12.1%.
Regarding `O=C(CCN1CCCC1)Nc1ccc2sc3ccccc3c(=O)c2n1`, the growth inhibition in assay [1] is 38.5%; in assay [2], -61.8%; in assay [3] it was 8.75%; in assay [4], 9.7%; in assay [5], 16.6%; in assay [6], 10.6%.
As for `CN(C)C12CCC(c3ccccc31)c1ccccc12`, the growth inhibition in assay [1] is 29.8%; in assay [2], 20.8%; in assay [3] it was 27.4%; in assay [4] it was 8.6%; in assay [5], 36.5%; in assay [6], 4.25%.
On to `O=C1CN(CCCO)CC(=O)N2Cc3ccccc3CN12`, for which the growth inhibition in assay [1] is -8.95%; in assay [2], 4.55%; in assay [3] it was -18.7%; in assay [4] it was -10%; in assay [5] it was -6.85%; in assay [6], -11.3%.
Consider `Cc1ccc(C2OC2C(=O)c2ccccc2)cc1` (stereo not given), for which the growth inhibition was 0.05% in assay [1]; 0.25% in assay [2]; -19.5% in assay [3]; -48.5% in assay [4]; -36% in assay [5]; 5.85% in assay [6].
In the case of `CCCCCCCCCCCCCCOc1ccc(Sc2ccc([N+](=O)[O-])cc2)cc1`, the growth inhibition in assay [1] is 40.8%; in assay [2], -0.1%; in assay [3], 46%; in assay [4], -5%; in assay [5] it was 5.8%; in assay [6] it was 26.8%.
In the case of `O=C1CN(c2cccc(C(F)(F)F)c2)C(=O)CN1CCN1CC(=O)N(c2cccc(C(F)(F)F)c2)CC1=O`, the growth inhibition in assay [1] was -30.6%; in assay [2], -6.4%; in assay [3], -3.55%; in assay [4], -6.45%; in assay [5], -14.1%; in assay [6], -5.2%.
For the molecule `CN1CCC/C1=C/C(=O)c1ccccc1[N+](=O)[O-]`, the growth inhibition in assay [1] was 2.9%; in assay [2] it was -0.1%; in assay [3] it was -0.65%; in assay [4] it was -28.3%; in assay [5], 9.6%; in assay [6], -11.7%.
Turning to `C1COC2(C1)CCCO2`, the growth inhibition in assay [1] was 21.6%; in assay [2] it was -0.5%; in assay [3], -27.2%; in assay [4] it was 3.5%; in assay [5] it was 23.2%; in assay [6], -2.95%.
Regarding `CC(C)C1CC(C)(C)C2CC3OC(C(C)C)CC(C)(C)C3CC2O1` (stereo not given), the growth inhibition in assay [1] is -12.1%; in assay [2], -3%; in assay [3] it was 2.75%; in assay [4], -2.65%; in assay [5], -10.3%; in assay [6], 1.35%.
`CC(=O)OC1C(C(O)CO)OC2OC(C)(C)OC21` (stereo not given): the growth inhibition was -10.9% in assay [1]; -14.1% in assay [2]; -14% in assay [3]; -58.8% in assay [4]; -59.5% in assay [5]; -6.25% in assay [6].
Consider `CCc1nc2ccccc2cc1C`, for which the growth inhibition in assay [1] was 5.5%; in assay [2], -4.55%; in assay [3], 3.5%; in assay [4], -19.6%; in assay [5] it was 1.1%; in assay [6], 2.6%.
For `CC(=O)CCCS(=O)(=O)c1ccccc1`, the growth inhibition in assay [1] was -1.5%; in assay [2] it was 14.9%; in assay [3], 0.9%; in assay [4], -12.7%; in assay [5] it was -3.8%; in assay [6] it was 5.2%.
On to `CC1=CC(=O)/C(=C/N2CCNC2=S)C(=O)O1`, for which the growth inhibition in assay [1] is -24.6%; in assay [2], -20.6%; in assay [3], 1.3%; in assay [4], 5.65%; in assay [5] it was -31.3%; in assay [6] it was 4.7%.
For `COc1cc(C=C(c2ccc(N(C)C)cc2)c2ccc(N(C)C)cc2)c2ccccc2c1OC`, the growth inhibition is 22.9% in assay [1]; 14.5% in assay [2]; 3.15% in assay [3]; 27.3% in assay [4]; -12.8% in assay [5]; -42.5% in assay [6].
